A selection: hits, their analogues and other compounds. The true share with any hit is near 5.3%.
Tau fluor counter: counter-screen for tau fibril formation inhibitors | tau K18 P301L Alexa594 fluorescence, heparin fibrillization | Potency, µM (doses to about 57.7 µM), without a hit: at the top dose activity change, negative = decrease | hit rate 0.93% among 280,000 | AID 1463; also: potency is read from the fitted curve at half-maximal effect; nearly all actives have a fitted effect of over 55% in size
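Human K18 P301L tau (15 uM unlabeled plus 0.24 uM Alexa 594-labeled, final) in 100 mM sodium acetate pH 7 was mixed with compound and 20 uM heparin and incubated 6 hr at 37 C.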
KDM4E inh: JMJD2E (human) inhibition; B2RXH2; hit rate 1.6% among 230,000; AID 2147; JMJD2E catalytic domain, FDH-coupled NADH fluorescence (FDH is formaldehyde dehydrogenase); Potency, µM (top dose mostly 57.1 µM), for inactives: at the top dose activity change, negative = inhibition, hits mostly inhibitors; active = well fitted inhibition curve with a large enough effect, not every such curve was filed as active; inconclusive = small, poorly fitted or top-dose-only effect, or another doubt; inactive = no such curve, though single readings can be large or run the other way;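 also: potency is read from the fitted curve at half-maximal effect; 0% = wells with enzyme and -100% = buffer wells without enzyme; nearly all actives have a fitted effect of over 50% in size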
Target sequence (B2RXH2 1-337 limits assumed): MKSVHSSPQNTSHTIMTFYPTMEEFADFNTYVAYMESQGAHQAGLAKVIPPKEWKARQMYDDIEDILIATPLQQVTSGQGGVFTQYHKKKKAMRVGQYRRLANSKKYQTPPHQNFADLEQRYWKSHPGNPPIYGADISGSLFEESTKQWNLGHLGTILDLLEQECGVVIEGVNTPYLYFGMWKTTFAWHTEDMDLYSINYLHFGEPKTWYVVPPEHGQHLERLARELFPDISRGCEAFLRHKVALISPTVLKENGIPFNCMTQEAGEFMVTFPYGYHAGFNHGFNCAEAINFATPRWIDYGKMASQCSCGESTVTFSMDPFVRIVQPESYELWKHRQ
Tau ThT inhib: blocks human tau fibril formation measured by thioflavin T; P10636; recombinant tau K18 P301L, heparin-induced fibrillization, ThT fluorescence; Potency, µM (top dose mostly 57.4 µM), for inactives: at the highest dose activity, negative = inhibition, most hits filed as inhibitors; hit rate 2.1% among 270,000; also: potency is read from the fitted curve at half-maximal effect; nearly all actives have a fitted effect of over 55% in size
Target sequence (P10636 561-689 P618L limits assumed): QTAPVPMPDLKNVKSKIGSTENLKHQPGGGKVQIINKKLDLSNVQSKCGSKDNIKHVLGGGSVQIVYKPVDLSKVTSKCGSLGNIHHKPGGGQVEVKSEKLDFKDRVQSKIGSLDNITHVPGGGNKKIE
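Using a mix of unlabeled (15 uM) and Alexa 594-labeled (0.24 uM) tau K18 P301L, heparin-triggered fibrillization over 6 hr at 37 C was scored by ThT fluorescence.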
Sfp inh: blocks B. subtilis Sfp PPTase activity. Biochemical Sfp PPTase activity, qHTS. Potency, µM, for inactives: largest response in the series, negative = inhibition, hits mostly inhibitors. hit rate 3.5% among 310,000. AID 1490;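 also: the enzyme is Sfp with the accession as filed and its product quenches rhodamine fluorescence; potency is read from the fitted curve at half-maximal effect; 0% = enzyme reaction without inhibitor and -100% = no enzyme wells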
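Sfp 15 nM + cpd, 15 min RT; start w/ rhodamine-CoA 5 uM, BHQ-2-YbbR 12.5 uM (final); 50 mM Hepes pH 7.6, 10 mM MgCl2, 0.01% NP-40, 0.01% BSA; read 525/598 nm at 0 and 30 min.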
Tau FP inhib: tau fibrillization inhibition (FP) | K18 P301L tau heparin fibrillization, Alexa594 FP, 6 h | Potency, µM (series often up to 57.7 µM), for the others: top-dose activity, negative = inhibition, hits mostly inhibitors | hit rate 0.39% among 280,000 | AID 1468; also: potency is read from the fitted curve at half-maximal effect; nearly all actives have a fitted effect of over 55% in size
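Read-out: fluorescence polarization of Alexa 594-labeled tau (0.24 uM), 555 nm excitation, 632 nm emission. Mixtures held 15 uM unlabeled K18 P301L, compound and 20 uM heparin, pH 7 acetate buffer, incubated 6 hr at 37 C.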
FBPA coupling cs: coupling enzyme interference in Giardia aldolase counter-screen; activity change, negative = inhibition, % at 58.2 µM, hits read low; coupling enzyme system counterscreen, AmpLite Red fluorescence; hit rate 0.67% among 290,000; in the data active = activity change below about -30%
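Activity here indicates interference with the coupling reaction, not aldolase inhibition. Compounds at 57.5 uM final met coupling enzymes for 10 min at RT; substrate and AmpLite Red detection followed, with a 525/598 nm fluorescence read after 20 min.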
* hit, by the source's call; ? = inconclusive; · = no result shown; [ ] = another dose, or the depositor's remark. Unless noted, calls follow the shape of the dose curve; as a rule, active = well fitted curve in the direction sought with a large enough effect; inconclusive = small, poorly fitted or top-dose-only effect, or another doubt; inactive = no such curve, though single readings can be large; an effect the other way counts as inactive or inconclusive. Unless noted, % is scaled to controls: 0 for no effect and ±100 for the full control effect.

SMILES | Tau fluor counter | KDM4E inh | Tau ThT inhib | Sfp inh | Tau FP inhib | FBPA coupling cs
Cc1ccc(N2C(=O)CSC2c2cccs2)cc1 (centres undefined) | 5% | 7% | -2% | 9% | -3% | -2
CCN1C(=NCCN2CCOCC2)N[C@@H](CCc2ccccc2)C(C(=O)OC)=C1C | · | · | · | 6% | · | -2
COc1cccc(C(=O)NCc2cn3ccccc3n2)c1 | ? | · | -4% | · | ? | ·
Cc1ccc(Cn2c(CN3CCN(c4cccc(Cl)c4)CC3)nc3c2c(=O)n(C)c(=O)n3C)cc1 | -19% | · | -1% | · | -3% | ·
CCN(CC)C(=O)N1CCN(C(=O)N(CC)CC)CC1 | 1% | 9% | 1% | 16% | -3% | 0
COc1ccc(NC(=O)Cn2nc(C)c3c(C)n(-c4ccccc4)nc3c2=O)cc1OC | 4% | · | 12% | · | 9% | ·
N=C1CCC(=N)c2c1c(O)c1ccccc1c2O | ? | ? | 13µM* | ? | 25µM* | -32*
Nc1ncc(S(=O)(=O)Nc2ccc(F)cc2F)cn1 | -11% | · | -10% | · | -3% | ·
O=C1CSC(=S)N1/N=C/C=C/c1ccccc1 | -11% | -4% | ? | -8% | -7% | -1
Cn1c(N)c(C(=O)NCc2ccccc2Cl)sc1=S | -26% | 1% | -8% | -29% | -2% | 1
CO/N=C(/C(=O)N[C@@H]1C(=O)N2C(C(=O)O)=C(CSc3nnnn3C)CS[C@H]12)c1csc(N)n1 | · | · | · | -22% | · | ·
Cc1oc(-c2ccc(Cl)cc2)nc1Cn1c(=O)cc(C)c2c(C)nn(-c3ccccc3)c21 | 7% | · | 0% | · | -6% | ·
CC(C)C[C@H](NC(=O)[C@H](CCCCN)NC(=O)[C@H](CCC(N)=O)NC(=O)[C@H](Cc1cnc[nH]1)NC(=O)[C@H](Cc1cnc[nH]1)NC(=O)[C@@H](N)C(C)C)C(=O)N[C@H](C(=O)N[C@@H](Cc1ccccc1)C(=O)N[C@@H](Cc1ccccc1)C(=O)N[C@@H](C)C(=O)N[C@@H](CCC(=O)O)C(=O)N[C@@H](CC(=O)O)C(=O)N[C@H](C(=O)NCC(=O)N[C@@H](CO)C(=O)N[C@@H](CC(N)=O)C(=O)N[C@@H](CCCCN)C(=O)O)C(C)C)C(C)C | · | · | · | 31% | · | 0
CN1CCN(c2ccccc2NC(=O)c2cc3c(s2)-c2ccccc2OC3)CC1 | ? | ? | · | 79µM* | ? | 2
c1ccc2c(CSCCc3ccncc3)cccc2c1 | 1% | 1% | 1% | 50µM* | 8% | -12
COC(=O)Cc1[nH]c(=S)[nH]c1C(=O)OC | -4% | 3% | -6% | 56µM* | 0% | 2
CCN(CC)c1ccc(NC(=O)Nc2ccc(C(C)=O)cc2)cc1 | 14µM*[quencher] | -7% | ? | -17% | 8% | -3
COCCNC(=O)Nc1ccc2nc(-c3cccs3)c(-c3cccs3)nc2c1 | 16µM*[quencher] | ? | ? | ? | 16µM* | 0
COC(=O)C/C=C\[C@@H](C)[C@@H](/C=N\O[C@@H](C)CN1CCCc2nc(C)c(C)cc21)OC | -1%[11.6 µM] | · | -3%[11.5 µM] | 1% | -5%[11.6 µM] | 3
COc1ccc(NC(=O)C(NC(=O)/C=C\c2ccc3c(c2)OCO3)c2ccccc2)cc1 (centres undefined) | ? | · | 2% | · | ? | ·
Cc1ncc(CO)c(/C=N/NC(=S)Nc2ccc(C(C)C)cc2)c1O | ? | ? | ? | 22µM* | -13% | 0
CN1C(=O)/C(=C/c2cn(CC(=O)N3CCCCC3)c3ccccc23)NC1=S | · | · | · | 0% | · | ·
Cc1cccc(C)c1Nc1oc(-c2ccccc2)nc1-c1ccccc1F | -1% | -5% | 3% | -20% | -2% | 2
N[C@@H](Cc1cc(-c2ccc(Cl)cc2Cl)cc(CP(=O)(O)O)c1O)C(=O)O | 7% | 4% | 11% | ? | -3% | 19
Cc1ccccc1C1N(c2nccs2)C(=O)C2CCCN21 (centres undefined) | -9% | 125% | ? | 50µM* | ? | 1
SMILES | Tau fluor counter | KDM4E inh | Tau ThT inhib | Sfp inh | Tau FP inhib | FBPA coupling cs
CCOC(=O)c1c(C(F)(F)C(F)(F)C(F)(F)C(F)(F)F)n[nH]c1C | 4% | ? | 1% | 22% | 14µM* | -15
Cn1c(=O)c2[nH]c(=O)cnc2n(C)c1=S | -5% | ? | ? | 18µM* | -5% | -1
CCN(CCNC(=O)c1ccc(CSc2nc3ccncc3[nH]2)cc1)c1ccccc1 | 25µM*[quencher] | 14% | ? | 2% | 1% | -4
CSc1nsc(/C=C/Nc2ccc(F)cc2F)c1C#N | ? | ? | 14µM* | -1% | -11% | -14
CC(=O)c1ccc(Nc2nc(-c3cccnc3)cs2)cc1 | · | · | · | 1% | · | 1
COCCN(C(=S)Nc1ccc(C)c(C)c1)C(C)c1ccco1 (centres undefined) | -25% | -2% | ? | 8% | -8% | -1
O=C1C(Cl)=C(Nc2ccccc2O)C(=O)N1CCc1ccccc1 | ? | -2% | 10µM* | 11µM* | ? | 0
CC(C)C(NC(=O)OCc1ccccc1)C(=O)OCC(=O)NCc1ccco1 (centres undefined) | -4% | 2% | ? | 56µM* | 1% | 4
O=C(Nc1ccc(N2CCCC2)c(Cl)c1)c1ccc(Br)o1 | ? | -16% | ? | 79µM* | ? | -9
C/C(=N\NC(=O)c1cc2ccccc2cc1O)c1cc2ccccc2o1 | ? | -13% | 3.5µM* | -1% | 6% | -1
COCCn1nnnc1C(c1ccc(O)c(OC)c1)N1CCc2ccccc2C1 (centres undefined) | -16% | -29% | ? | 14µM* | -10% | -3
COc1cc(/C=N/NC(=O)c2cc3ccccc3cc2O)ccc1OCCN1CCCCC1 | -28% | 2% | ? | 40µM* | 3% | -11
Cc1ccccc1C(=O)Nc1ccc(O)c2c(=O)cc(-c3ccccc3Cl)oc12 | -8% | 4% | 0% | ? | -12% | 2
Cc1ccc2cc(CN(Cc3ccc4c(c3)OCO4)Cc3nnnn3Cc3ccco3)c(=O)[nH]c2c1C | -7% | ? | -8% | 22µM* | 2% | 0
CCN(CC)CCn1c(-c2ccccc2)nc2c(NCCO)nc(C)nc21 | -3% | ? | 1% | 23% | ? | 3
CCOC(=O)c1nc2ccccc2c(=O)[nH]1 | -11% | 10% | -9% | -12% | -6% | -1
COc1cccc(-c2cn3c(n2)sc2cc(C(=O)NCCCc4ccccc4)ccc23)c1 | 1% | · | -5% | · | -6% | ·
COc1ccc(-c2nn(-c3ccc(F)cc3F)c3c2cnc2ccc(F)cc23)cc1 | -10% | · | -2% | · | -9% | ·
O=C(NNc1ccccc1[N+](=O)[O-])Nc1ccccc1 | -22% | -5% | ? | -2% | -4% | 1
NCC(=O)N[C@@H](CCCN=C(N)N)C(=O)NCC(=O)N[C@@H](CC(=O)O)C(=O)N[C@@H](CO)C(=O)N1CCC[C@H]1C(=O)O | · | · | · | 25% | · | -2
COc1ccc2[nH]cc(CCNc3ccnc(-c4ccc(N(C)C)cc4)n3)c2c1 | · | · | · | ? | · | -1
c1ccc2c3c([nH]c2c1)[C@@H]1[C@H]2CC[C@H]([C@H]4CCCN[C@H]42)N1CC3 | · | ? | · | 8% | · | -3
COCc1cc(=O)[nH]c(SCCS(=O)(=O)c2ccc(Cl)cc2Cl)n1 | -1% | -2% | -13% | 79µM* | 7% | 5

Screening data from PubChem BioAssay.
